Molecules are shown by their SMILES. In all, about 320,000 compounds went through this assay and about 2,100 (0.66%) were called active. Inconclusive results (about 53%) are left out. This is one part of a sample in which actives are shown more often than they occur. The call rests on the fitted dose curve; in most records, active means well fitted inhibition curve with a large enough effect in the signal ratio, with a control signal flat (not every such curve was filed as active); inconclusive means small, poorly fitted or top-dose-only effect, or effect the other way, or a change in a side signal; inactive means flat fitted curve, though single readings scatter; the % refers to the signal ratio.
Potency means the concentration at half of the fitted maximal effect.

The nature of the assay: qHTS Assay for Lipid Storage Modulators in Drosophila S3 Cells.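 On cell number change: cells counted by Cell Tracker Red CMTPX staining in the red channel.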 On lipid storage change, negative = inhibition: on the % scale 0 is the no-effect control and ±100 the full control effect. Conditions: BODIPY lipid droplet fluorescence, 18-24 h, cells fed with added oleic acid; cell number change: measured here: cell count max response; series mostly up to 46.1 µM; lipid storage change, negative = inhibition: at the top concentration. A digest of the protocol: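 Drosophila S3 cells loaded with oleic acid (400 uM, as added) and compounds at several concentrations; lipid droplets imaged by 488-nm laser-scanning cytometry, 500–530 nm intensity and object ratio to cell channel. Percent activity normalized to 20 uM Triacsin C.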
A general note: Quantitative high-throughput screening tests each substance at several concentrations.
In the case of `Cc1cc(NC(=O)COC(=O)CCC(=O)c2ccc(F)cc2)no1`, the “lipid storage change, negative = inhibition” value is -10.1% (inactive) and the cell number change is 5.31%.
Consider `O=c1c2nnn(-c3ccc(Br)cc3)c2ncn1Cc1ccccn1`, for which the “lipid storage change, negative = inhibition” value was 14.2% (inactive) and the cell number change turned out to be 17.2%.
In the same order, the values of `CC(c1ccccc1)n1c(CCCO)nc2ccccc21` (stereo unspecified) are 0.218% (inactive) and -13.2%.
The like results for `O=C1/C(=C\c2ccsc2)N2CCC1CC2` were, in that order, -13% (inactive) and 5.98%.
In the same order, the values of `Cc1csc(NC(=O)CCC(=O)N(CC(=O)NC2CCCC2)Cc2ccco2)n1` are 8.55% (inactive) and 5.63%.
As to `Cc1ccc(NS(=O)(=O)c2ccc(C(=O)NCc3ccccn3)cc2)cc1`, the “lipid storage change, negative = inhibition” value was -21% (inactive) and the cell number change is 0.232%.
As to `CC(C)(C)OC(=O)NOCC(=O)N(Cc1ccccc1)CC(O)COc1ccccc1` (stereo unspecified), the Potency is 7.31 µM (active) and the cell number change is -1.25%.
With `CC1=NN(C(=O)Cc2ccc([N+](=O)[O-])cc2)C(O)(C(F)(F)C(F)(F)F)C1` (stereo unspecified), the “lipid storage change, negative = inhibition” value is 5.48% (inactive) and the cell number change is 24%.
The like results for `CC(C)CCNC(=O)CN(CC1CCCO1)C(=O)CCC(=O)Nc1nccs1` (stereo unspecified) were, in that order, 22.3% (inactive) and 9.95%.
`C=CCn1c(SCC(=O)Nc2nccs2)nnc1-c1cc2cccc(OC)c2o1`: the result was inactive and the cell number change is -25.4%.
`C=C(c1ccccc1)c1ccc(N(C)C)cc1`: the “lipid storage change, negative = inhibition” value was -3.74% (inactive) and the cell number change was 1.48%.
For `O=C(NCC1CCN(C(=O)c2ccc([N+](=O)[O-])cc2)CC1)C(=O)Nc1ccccc1`, the call was inactive and the cell number change amounted to -0.701%.
For the compound `Fc1ccc(F)c(CN2CCN(c3ncccn3)CC2)c1`, the “lipid storage change, negative = inhibition” value is 16.3% (inactive) and the cell number change is -0.405%.
Turning to `O=C1CCC(C(=O)NCc2ccccc2)N1` (stereo unspecified), the “lipid storage change, negative = inhibition” value was -8.49% (inactive) and the cell number change is 7.41%.
In the same order, the values of `Cc1ccc(C(=O)Nc2cccc(C(F)(F)F)c2)cc1Nc1ncnc2nc[nH]c12` are 14.7% (inactive) and -0.327%.
As for `CCCNC(=O)CC(NS(=O)(=O)c1ccc(Cl)cc1)c1ccco1` (stereo unspecified), the “lipid storage change, negative = inhibition” value was 19.4% (inactive) and the cell number change turned out to be 17.5%.
The like results for `CC1CN(C(=O)COC(=O)c2cc(Cl)ccc2Cl)CC(C)O1` (stereo unspecified) were, in that order, -9.51% (inactive) and -5.44%.
Take `CC(C)=C1C2CCC1C1C(=O)N(c3nc(-c4ccc(F)cc4)c(C)s3)C(=O)C21` (stereo unspecified): the “lipid storage change, negative = inhibition” value is -1.57% (inactive) and the cell number change is -3.6%.
The like results for `COc1cc(CN2CCc3ccc(NC(=O)CCc4ccccc4OC)cc3C2)ccc1O` were, in that order, -2.88% (inactive) and -9.87%.
The like results for `CC(=O)Nc1ccc(OCCCNC(=O)c2c(-c3ccccc3)noc2C)cc1` were, in that order, -5.94% (inactive) and -3.99%.
The like results for `Cc1cccc(NC(=S)NC2CCCC2)c1` were, in that order, 17.3% (inactive) and 10.6%.
With `Cc1c(C(=O)N2CCCCCC2)c(S(=O)(=O)Nc2cccc(F)c2)c(C)n1C`, the compound was called inactive.
Take `CC(=O)N(C)c1ccc(NC(=O)c2ccco2)cc1`: the compound was called inactive and the cell number change was -3.91%.
For the compound `Cc1nc2ccccc2n1Cc1ccccc1`, the “lipid storage change, negative = inhibition” value is -4.71% (inactive) and the cell number change was -17%.
In the same order, the values of `COc1ccc(C2=NS(=O)(=O)N(C)C(C(=O)Nc3cc(C)ccc3O)=C2)cc1OC` are 4.1% (inactive) and 4.03%.
`C1=C(CCNc2ncnc3nc[nH]c23)CCCC1`: the Potency was 16.4 µM (active) and the cell number change was -23.9%.
On to `CC(=O)/C(=C/Nc1ccc(Oc2ccccc2)cc1)c1ccccc1`, for which the call was inactive.
With `O=C(CNC(=O)c1ccco1)N=Nc1c(O)[nH]c2ccc([N+](=O)[O-])cc12`, the Potency is 1.03 µM (active) and the cell number change amounted to 26.6%.
As to `CCc1cc2c(-c3ccccc3)cc(=O)oc2cc1OC(C)C(=O)NCC1CCC(C(=O)O)CC1` (stereo unspecified), the outcome was inactive and the cell number change is 17.8%.
As for `CCOCCCNC(=O)c1c(-c2ccccc2)noc1C`, the Potency is 20.6 µM (active) and the cell number change was -15.4%.
On to `O=C(C1CCN(C2CCN(C/C=C/c3ccccc3)CC2)CC1)N1CCOCC1`, for which the “lipid storage change, negative = inhibition” value is 0.713% (inactive) and the cell number change worked out at 7.25%.
For the compound `O=C(Nc1cccc(C(F)(F)F)c1)c1sc(Cl)nc1C(F)(F)F`, the Potency is 10.3 µM (active) and the cell number change stood at -10.2%.
Consider `COc1ccc(/C=C2\SC(=S)N(CCC(=O)N3CCCCC3CCO)C2=O)cc1` (stereo unspecified), for which the Potency was 20.6 µM (active) and the cell number change was -3.06%.
For `O=C(CN1CCN(S(=O)(=O)c2ccccc2)CC1)NCCc1ccccc1`, the “lipid storage change, negative = inhibition” value was 0.573% (inactive) and the cell number change was 12.2%.
For the compound `C=CCSc1nc(O)c(CC)c(=O)n1C(C)CC` (stereo unspecified), the “lipid storage change, negative = inhibition” value is 2.71% (inactive) and the cell number change was -4.8%.
For the compound `CCN1CCN(CCNC(=O)c2ccc(CS(=O)c3ccc(Cl)cc3)o2)CC1` (stereo unspecified), the compound was called inactive.
Turning to `Cc1ccc(-c2cc(C(F)(F)F)n3ncc(C(=O)NCc4ccco4)c3n2)cc1`, the “lipid storage change, negative = inhibition” value is -6.97% (inactive) and the cell number change worked out at -26.7%.
In the same order, the values of `CCO[C@H]1OC(C(=O)NCc2nc3ccccc3[nH]2)=C[C@@H](C2CCCCC2)[C@@H]1CCCO` are -4.55% (inactive) and -1.73%.
Regarding `Cc1ccc(C)n1NC(=O)c1cccc(Cl)c1`, the Potency was 20.6 µM (active).
As for `Cn1c(SCC(=O)Nc2nccs2)nnc1-c1ccco1`, the “lipid storage change, negative = inhibition” value is 8.24% (inactive) and the cell number change is 19.7%.
The like results for `O=C(CN1CCNC(=O)C1)NCCc1ccc(Cl)cc1Cl` were, in that order, -25.2% (inactive) and -23.8%.
Turning to `Nc1c(C(=O)O)sc2nc(-c3ccccc3)cc(-c3ccc(Cl)cc3)c12`, the result was inactive and the cell number change is -6.59%.
Turning to `COc1cc(NC(=O)c2cccnc2)c(OC)cc1NC(=O)c1ccc(Br)cc1`, the call was inactive and the cell number change was determined as 15.3%.
Consider `CCC(C)N1CCNCC1` (stereo unspecified), for which the result was inactive and the cell number change amounted to 2.58%.
Regarding `Cc1ccc(S(=O)(=O)N2CCC(C(=O)OCC(=O)N3CCc4ccccc43)CC2)cc1`, the Potency was 7.31 µM (active) and the cell number change is -18.3%.
